# Laboratory results from paper PMC4336329 (PLoS ONE, 2015).
# In all, about 310,000 compounds went through this assay and about 14,000 (4.5%) showed an effect of 50% or more. The effect is printed as a negative number. This is one part of a sample in which strong results are shown more often than they occur.
# Target: human ether-à-go-go-related gene (hERG) potassium channel (human, UniProt Q12809)
# Assay: primary screen, population patch clamp on CHO cells stably expressing hERG; higher = less effect of the substance
# 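Note: peak tail current of the secondary pulse compared with the same well before compound.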
# human ether-à-go-go-related gene (hERG) potassium channel, sequence (Q12809 whole entry, looked up): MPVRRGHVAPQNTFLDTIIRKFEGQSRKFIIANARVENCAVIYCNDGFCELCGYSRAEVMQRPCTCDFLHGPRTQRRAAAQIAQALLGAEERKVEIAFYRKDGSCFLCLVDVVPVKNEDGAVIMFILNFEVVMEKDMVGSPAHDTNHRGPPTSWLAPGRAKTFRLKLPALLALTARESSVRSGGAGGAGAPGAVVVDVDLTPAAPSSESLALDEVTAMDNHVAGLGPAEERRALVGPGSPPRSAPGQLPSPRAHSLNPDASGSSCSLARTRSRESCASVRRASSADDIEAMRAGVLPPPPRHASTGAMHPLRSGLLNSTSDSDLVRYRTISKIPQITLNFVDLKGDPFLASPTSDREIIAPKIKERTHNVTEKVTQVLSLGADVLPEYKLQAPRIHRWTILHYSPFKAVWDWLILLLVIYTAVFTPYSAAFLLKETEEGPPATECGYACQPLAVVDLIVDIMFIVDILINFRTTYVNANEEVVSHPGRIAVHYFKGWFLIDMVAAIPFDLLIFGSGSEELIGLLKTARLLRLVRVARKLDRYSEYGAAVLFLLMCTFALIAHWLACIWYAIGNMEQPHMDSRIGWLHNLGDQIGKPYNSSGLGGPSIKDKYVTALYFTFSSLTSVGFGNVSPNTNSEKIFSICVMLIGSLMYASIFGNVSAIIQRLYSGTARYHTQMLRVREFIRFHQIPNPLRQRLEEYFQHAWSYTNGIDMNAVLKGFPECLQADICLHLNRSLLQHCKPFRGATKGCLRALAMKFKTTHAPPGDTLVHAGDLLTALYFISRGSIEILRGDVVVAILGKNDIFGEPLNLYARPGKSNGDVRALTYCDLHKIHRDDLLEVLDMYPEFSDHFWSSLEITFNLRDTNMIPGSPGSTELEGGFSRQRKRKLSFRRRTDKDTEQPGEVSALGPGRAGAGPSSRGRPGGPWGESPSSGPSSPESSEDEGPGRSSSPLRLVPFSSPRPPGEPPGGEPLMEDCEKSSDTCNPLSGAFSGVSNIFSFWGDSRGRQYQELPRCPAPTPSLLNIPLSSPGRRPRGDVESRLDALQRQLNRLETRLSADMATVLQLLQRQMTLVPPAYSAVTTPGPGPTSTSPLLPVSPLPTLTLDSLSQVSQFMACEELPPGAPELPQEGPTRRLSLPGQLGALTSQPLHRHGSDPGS
row,SMILES,"hERG current change (%, negative = inhibition) at 10uM [%]"
1,CCCN1CCC(CCOc2ccccc2)(C(=O)OCC)CC1,-58.5
2,Cl.c1ccc2c(c1)nc1n2CCN1CCN1CCCC1,-3.08
3,COc1cccc(OCC(O)CN2CCN(C)CC2)c1.O=C(O)C(=O)O (stereo not drawn),16.2
4,CCOC(=O)C1(Cc2ccccc2C(F)(F)F)CCN(C(C)CSC)CC1 (stereo not drawn),-48.2
5,O=C(Nc1cccnc1)c1sc(Nc2ccccc2F)nc1-c1ccccc1,20.5
6,Cc1nnc(NC(=O)CSc2nnc(-c3ccc(S(=O)(=O)N4CCCC4)cc3)n2C)s1,-3.39
7,COc1ccc(/C(C)=N/NC(=O)C(NC(=O)c2ccccc2)c2n[nH]c(=O)c3ccccc23)c(OC)c1 (stereo not drawn),4.11
8,NC(=O)CC(NC(=O)c1ccc(Br)cc1)c1ccc(N2CCCCCC2)c([N+](=O)[O-])c1 (stereo not drawn),-7.79
9,CCCC(=O)N1CCN(c2ccc(NC(=O)c3ccc(Br)o3)cc2)CC1,-8.1
10,Cc1cc(Br)ccc1NC(=O)C(C)c1ccc([N+](=O)[O-])cc1 (stereo not drawn),-70.7
11,COc1cc2nc(C(C)(C)C)oc(=O)c2cc1OC,10.6
12,COc1ccc(C(=O)N2C(=S)NC(=O)/C2=C\c2ccc(C)cc2)cc1,-2.42
13,Cc1ccc(NC(=O)CSc2nc(=O)n(Cc3ccncc3)c3c2CCC3)c(C)c1,-26.1
14,COc1ccc(-c2nc(NC(C)=O)sc2-c2ccccc2)cc1,34.7
15,Cc1c(NC(=O)C2Cc3ccccc3CN2C(=O)c2ccco2)c(=O)n(-c2ccccc2)n1C (stereo not drawn),-13.7
16,O=C(c1ccccc1)c1ccc(-c2ccc(O)cc2)cc1,10.1
17,CCCCN(C(=O)c1cccc(S(=O)(=O)N2CCCC2)c1)c1c(N)n(CCC)c(=O)[nH]c1=O,4.89
18,CCCC(=O)c1ccc(N2CCN(C(=O)c3ccccc3)CC2)c(F)c1,-66.7
19,FC(F)(F)c1cccc(OCCN2CCN(Cc3ccccc3)CC2)c1.O=C(O)C(=O)O,-40.8

row,SMILES,"hERG current change (%, negative = inhibition) at 10uM [%]"
1,COC(=O)c1ccc(OCC(O)CNCC(c2ccc(OC)cc2)N(C)C)c(OC)c1 (stereo not drawn),-21.4
2,CC(O)CNc1nc2sc3c(c2c(=O)n1CCc1ccccc1)CCCCC3 (stereo not drawn),13.1
3,C=CCN1C(=O)/C(=C\c2ccc(Oc3nc(N4CCOCC4)nc(N4CCOCC4)n3)c(OC)c2)SC1=S,15.9
4,Cc1cc(NCCCN)nc(-c2ccccc2O)n1,10
5,N#Cc1nc(-c2cccc(Cl)c2)oc1N1CCC(C(N)=O)CC1,0.912
6,C=CCn1c(Cc2ccccc2)n[nH]c1=S,11.7
7,CCOc1ccc(C2(C#N)CC[N+](C)(C)CC2)cc1.[Br-],2.83
8,O=C(CN(Cc1ccccc1Cl)C(=O)c1csnn1)NC1CCCC1,-13.6
9,COc1ccc(OCC(O)CN2CCN(c3ccc(OC)cc3)CC2)cc1.Cl (stereo not drawn),-37.7
10,Cc1cc2oc(=O)c(CC(=O)NCCCN(C)C)c(C)c2c2occ(C(C)(C)C)c12,-69.1
11,CCOc1cccc(CN2CCN(CCCc3ccccc3)C(CCO)C2)c1O (stereo not drawn),-76.3
12,CC(=O)Nc1ccc(SC[C@H](CC(C)C)N2CCN(CCc3ccccc3)CCC2=O)cc1,-59.1
13,O=C(c1ccncc1)N(Cc1ccco1)Cc1cc2ccccc2[nH]c1=O,-43.5
14,CCCCOC(=O)c1ccc(NC(C)=O)cc1,-11.2
15,CC12CN(C(=O)c3cccc([N+](=O)[O-])c3)C3(C#N)CC1CCC23C (stereo not drawn),5.65
16,CCOc1ccccc1NC(=O)CN1C(=O)C(=O)N(Cc2ccco2)C1=O,8.17
17,CC(C)c1ccc(S(=O)(=O)N2CCN(CC(=O)Nc3ccc4c(c3)OCO4)CC2)cc1,-13.9
18,COc1cc(OC)c(OC)cc1CCC(C)NC(=O)Cc1ccccc1 (stereo not drawn),5.68
19,OCCC1CN(Cc2cnc(-c3ccccc3)s2)CCN1CCc1ccccc1 (stereo not drawn),-71.2

row,SMILES,"hERG current change (%, negative = inhibition) at 10uM [%]"
1,CCN(CC)c1ccc(N=Cc2c(O)n(-c3ccc(Cl)cc3)c(=O)[nH]c2=O)cc1,14.5
2,CCOc1ccc(C(=O)NC(C(=O)NCCc2ccc(OC(F)F)cc2)C(C)C)cc1 (stereo not drawn),-62.6
3,COc1cc(/C=C2/C(=N)N3C=CSC3=NC2=O)ccc1OCCCOc1cc(C)ccc1C,2.54
4,C/C=C(\C)C(=O)NCCN1C2=NC[C@@H](C)N2C[C@H]1Cc1ccc(O)cc1,12.9
5,O=C(NCCCc1ccccc1)c1ccc(CS(=O)Cc2ccc(Cl)cc2)o1 (stereo not drawn),-74.3
6,CN(Cc1ccccn1)C(=O)C1CCC(=O)N(Cc2cccc(C(F)(F)F)c2)C1 (stereo not drawn),-15.7
7,CCCCOP(=O)(c1ccc(N(C)C)cc1)C(O)c1ccc(C(C)C)cc1 (stereo not drawn),-13
8,COc1ccc(Nc2nc(N)c([N+](=O)[O-])c(N3CCCC3)n2)cc1,-22.8
9,CC(C)C(NC(=O)C1CCCCC1)C(=O)NCc1ccccn1 (stereo not drawn),9.17
10,CCN(CC)CCN(CC)Cc1ccccc1Br,-19.8
11,CC(C)Oc1ccc(C(=O)NC2CCCCC2)cc1,10.3
12,COc1c(C)cccc1C(=O)Nc1ccc(CN2CCCCC2)cc1,-30.7
13,COc1ccc(C(=O)NCC(=O)OCc2ccc([N+](=O)[O-])cc2)cc1,-58.3
14,O=C(Nc1ccccc1)C1=C[C@H](c2csc3ccccc23)C[C@H](OCCCCO)O1,-5.71
15,CCN(CC)C(=O)CC(c1ccc(N(C)C)cc1)c1c(O)cc(OC)cc1OC (stereo not drawn),18.7
16,O=C(C1=C[C@H](c2coc3ccccc3c2=O)C[C@H](OCCCCO)O1)N1CCOCC1,-16
17,O=C(O)CNC(=S)N(Cc1ccccc1F)C1CCCCC1,0.581
18,Oc1ccccc1N1CCN(c2nc(-c3cccs3)nc3ccccc23)CC1,5.52
19,CCCCn1c(CNC(C)=O)nc2ccccc21,3.5
